This is a sample that favours compounds with a hit; in the whole collection about 1.9% have one here.
IMPase Li inh: cell-permeable IMPase inhibitors with lithium potentiation. CHO-M1 cells, IP1 TR-FRET (IP-One), carbachol + lithium. Potency, µM (titrated, usually from 59.4 µM), most hits filed as inhibitors. hit rate 0.35% among 210,000;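 note: IP1 builds up when IMPase is blocked and the TR-FRET signal falls; nearly all actives have a fitted effect of over 50% in size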
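Concentration–response in CHO-M1 cells, lithium-potentiated; 30 min at 37C. IP1 detected by competitive TR-FRET after 10 min lysis at RT. Hill-fitted AC50.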
HTT ATP protect: cytoprotection in Huntington HTT-Q103 PC12 cell model; PC12 HTT-Q103 induced, cytoprotection, ATP luminescence, 40 h; Potency, µM (top dose mostly 56.4 µM), actives largely listed as activators; hit rate 0.14% among 230,000; AID 1471; note: nearly all actives have a fitted effect of over 45% in size
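Quantitative HTS on tebufenozide-induced (100 nM) PC12 cells expressing HTTQ103 exon 1–GFP; compounds tested as a concentration series; survival measured via cellular ATP.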
HTT aggregate: inhibitors of mutant huntingtin aggregate formation in PC12 cells | PC12 HttQ103-GFP aggregates, Acumen cytometry, 40 h | Potency, µM (top dose mostly 46.1 µM), hits mostly inhibitors | hit rate 1.1% among 220,000 | AID 1688; note: nearly all actives have a fitted effect of over 60% in size
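PC12/HTTQ103-GFP, ecdysone-inducible; teb 100 nM; cpd qHTS titration; GFP aggregates read on laser cytometer, Ex 488/Em 500-530 nm.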
NPSR antag: antagonists of human neuropeptide S receptor cAMP signaling; hit rate 1% among 220,000; Potency, µM (doses to about 38.3 µM), actives largely listed as inhibitors; CHO-NPSR cells, cAMP TR-FRET, antagonist mode; Q6W5P4; AID 1461; note: nearly all actives have a fitted effect of over 50% in size
Target sequence (Q6W5P4 whole entry, looked up): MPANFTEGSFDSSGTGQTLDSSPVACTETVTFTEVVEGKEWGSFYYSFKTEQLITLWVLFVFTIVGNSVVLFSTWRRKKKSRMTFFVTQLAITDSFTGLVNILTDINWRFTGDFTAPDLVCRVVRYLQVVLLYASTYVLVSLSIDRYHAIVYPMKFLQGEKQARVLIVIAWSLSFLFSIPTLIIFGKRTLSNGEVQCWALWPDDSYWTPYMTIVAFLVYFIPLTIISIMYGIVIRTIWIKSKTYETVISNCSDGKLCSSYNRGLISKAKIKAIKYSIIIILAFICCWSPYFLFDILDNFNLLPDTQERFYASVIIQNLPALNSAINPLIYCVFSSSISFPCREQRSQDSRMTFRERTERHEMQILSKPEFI
ERK EGF inh: inhibitors of EGF-stimulated ERK signaling pathway | HEK293-V1b, EGF-stimulated phospho-ERK AlphaScreen | Potency, µM (series often up to 11.5 µM), most hits filed as inhibitors | hit rate 0.41% among 130,000; note: nearly all actives have a fitted effect of over 55% in size
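Phospho-ERK1/2 measured by AlphaScreen (SureFire) after 5 min 25 nM EGF stimulation of V1b-expressing HEK293 cells preincubated 30 min at 37C with titrated compounds; data scaled to DMSO and EGF controls, Hill-fitted AC50.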
Large screens that a line does not name were inactive; ! = not active in a repeat. Calls come from the whole dose curve; as a rule, active = well fitted curve in the direction sought with a large enough effect; inconclusive = small, poorly fitted or top-dose-only effect, or another doubt; inactive = no such curve, though single readings can be large; an effect the other way counts as inactive or inconclusive.

CCCN1C(=O)/C(=C/c2ccc(N3CCCC3)c(C)c2)NC1=S	HTT aggregate 13µM, NPSR antag inconclusive (no result: ERK EGF inh)
CCOc1ccc(C2/C(=C(/O)c3ccc(OC)cc3)C(=O)C(=O)N2c2cc(C)on2)cc1OC (centres undefined)	IMPase Li inh inconclusive (no result: ERK EGF inh)
CC1=CC(=O)C2=C(C)C[C@@H]3OC(=O)[C@@H](C)[C@H]3C=C12	none (no result: HTT aggregate, NPSR antag)
Cc1cc(N2CCCC2)ccc1/C=C1/C(=O)N(C)C(=S)N1C	ERK EGF inh inconclusive
Cc1ccc(S(=O)(=O)NC(C)(C)CSc2nncn2N)cc1	HTT ATP protect inconclusive, HTT aggregate 2.8µM (no result: ERK EGF inh)
CCOC(=O)c1sc(NC(=O)c2cc(-c3ccccc3C)nc3ccccc23)c(C#N)c1C	HTT aggregate 5.6µM (no result: ERK EGF inh)
CC(C)=CCC/C(C)=C/CO/N=C1/[C@H]2O[C@@H]2[C@@H](O)[C@H]2[C@H]1CCn1c(=O)n(-c3ccccc3)c(=O)n12	none (no result: IMPase Li inh, HTT aggregate, NPSR antag, ERK EGF inh)
CCN(c1cccc(C)c1)c1ncnc2nc[nH]c12	HTT aggregate 8.9µM (no result: ERK EGF inh)
FC(F)(F)c1cnc(NNC(=S)Nc2ccccc2Cl)c(Cl)c1	HTT aggregate 22.4µM (no result: IMPase Li inh, ERK EGF inh)
COc1cc(/C=C2/SC(=S)N(C)C2=O)ccc1OC(=O)c1ccco1	none
COc1cc(NC(=O)c2c(F)c(F)c(F)c(F)c2F)c(OC)cc1Cl	NPSR antag inconclusive (no result: ERK EGF inh)
C[C@H]1Cc2c(-c3ccccc3)nc3c(c2CO1)CN(S(=O)(=O)c1ccc(C#N)cc1)CC3	none (no result: HTT aggregate, NPSR antag, ERK EGF inh)
N/C(=N\NC(=O)c1sccc1OCc1ccc(Cl)cc1Cl)c1ccccn1	HTT aggregate 1.8µM
CCCCC1=CC2=CC(=O)C(C)(OC(=O)CC)C(=O)C2=CN1CCCN(CC)CC (centres undefined)	none (no result: HTT aggregate, NPSR antag, ERK EGF inh)
Cc1cc(/C=C2/C(=O)N(C)C(=S)N2C)ccc1N1CCCC1	ERK EGF inh 25µM
Cc1cc(C)c(S(=O)(=O)/N=C2/C=C(SCC(=O)O)C(=O)c3ccccc32)cc1C	HTT aggregate 13µM
Fc1ccc([C@H]2CCNC[C@H]2COc2ccc3c(c2)OCO3)cc1	none (no result: HTT aggregate, NPSR antag)
CSc1sc(C)cc1C=O	none
CN1C[C@@H]2C(c3ccc(Cl)nc3)C3(c4ccccc4)CC2(C3)[C@H]1c1ccccc1 (some centres undefined)	NPSR antag 4µM
O=S(=O)(c1cccc2cnccc12)N1CCCNCC1	HTT ATP protect inconclusive, HTT aggregate 13µM!
CCN1C(=O)/C(=C2\C=Cc3cc(C)ccc3N2CC)OC1=S	ERK EGF inh inconclusive
CCOC(=O)C1=C(C)c2ccccc2N(C(=O)OC)C1(C)C(=O)OCC (centres undefined)	none (no result: HTT aggregate, NPSR antag, ERK EGF inh)
CCN(CC)CCNc1ccc(CO)c2sc3ccccc3c(=O)c12	HTT aggregate 13µM
COc1cc(/C=C2/CCC/C(=C\c3cc(O)c(OC)c(Cl)c3)C2=O)cc(Cl)c1O	HTT aggregate inconclusive, NPSR antag 7.94µM (no result: ERK EGF inh)
CCc1ccccc1N(CC)C(=O)CCc1nc(-c2ccc(C)cc2)no1	HTT aggregate 10µM, NPSR antag inconclusive (no result: ERK EGF inh)
COc1ccc(CCCn2ncc3c2nc(N)n2nc(-c4ccco4)nc32)cc1	none (no result: HTT aggregate, NPSR antag, ERK EGF inh)
O=[N+]([O-])c1ccc(-c2nc(C(Cl)Cl)c3ccccc3n2)cc1	HTT aggregate 1.78µM, NPSR antag 2µM (no result: IMPase Li inh)
COC(=O)CSc1nc2cc3c(cc2cc1C)OCO3	none
CC1CCC(C(C)C)[C@H](OC(=O)c2ccccc2)C1 (some centres undefined)	none (no result: HTT ATP protect, HTT aggregate, NPSR antag)
COc1ccc(/C(O)=C2\C(=O)C(=O)N(c3cc(C)on3)C2c2ccccc2OC)cc1 (centres undefined)	IMPase Li inh 6.31µM (no result: ERK EGF inh)
Cc1n[nH]c(=S)c2nn(-c3cccc(Cl)c3)c(C)c12	IMPase Li inh inconclusive (no result: ERK EGF inh)
CCN(CC)c1ccc(NC2=C(Cl)C(=O)c3ccccc3C2=O)cc1	HTT aggregate inconclusive, NPSR antag 13µM, ERK EGF inh 10µM (no result: HTT ATP protect)
C=CCN1C=CC(=C/C=C(/C#N)C(=O)OCC)C=C1	HTT aggregate inconclusive, NPSR antag 10µM
Cc1ccc(S(=O)(=O)NC(C)(C)CSc2nnc(Nc3ccccc3)s2)cc1	NPSR antag inconclusive (no result: ERK EGF inh)
CCOC(=O)c1sc(NC(=O)c2ccncc2)c(C#N)c1C	HTT aggregate 20µM (no result: HTT ATP protect)
CCOC(=O)N1CCN(c2ncnc3c2[nH]c2ccc(F)cc23)CC1	HTT aggregate 7.1µM (no result: ERK EGF inh)
CCC(C)C(=O)N1c2ccccc2C(=C2SC(C(=O)OC)=C(C(=O)OC)S2)C(=S)C1(C)C (centres undefined)	NPSR antag 10µM (no result: ERK EGF inh)
Cc1ccc(-c2csc3nnc(SCC(=O)Nc4nsc(-c5ccccc5)n4)n23)cc1	HTT aggregate inconclusive, NPSR antag inconclusive (no result: ERK EGF inh)

High-throughput results from PubChem BioAssay.
